High-throughput results: PubChem BioAssay, several laboratories
FXIa mix inh: FXIa protease inhibitors in compound pools, primary screen, biochemical, 10-compound mixtures; Coagulation factor XI (Homo sapiens), P03951; hit rate 0.19% among 62,000; AID 680, 2007; inhibition, % at 5 µM; purified FXIa, fluorogenic substrate, pooled mixtures;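 also: each value is inhibition by a whole ten-compound pool holding the compound; 0% = enzyme with no mixture and 100% = wells lacking enzyme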
D1 mod: D1 CRE-luciferase signal change, two-sided – cell-based, HEK293 D1, dopamine EC30, D1 allosteric modulator project, primary screen. B-score at 10 µM. D(1A) dopamine receptor (Homo sapiens), P21728. dopamine EC30 potentiation; actives deviate in either direction. AID 641, 2007. hit rate 5.9% among 58,000;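 active = luminescence count or its row- and column-corrected plate score outside the 99.7% band of the plate's sample wells, on either side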
hDAT+cocaine: changed hDAT dopamine uptake under cocaine IC80, either direction, primary screen, cocaine antagonist project, cell-based, LLC-PK1 hDAT, [14C]-dopamine uptake, MLSMR; hit rate 1.3% among 110,000; Sodium-dependent dopamine transporter (Homo sapiens), Q01959; AID 449768, 2010; LLC-PK1 hDAT cells, [14C]-dopamine uptake with cocaine IC80; actives deviate in either direction; B-score at 10 µM;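 active = Z score or B-score, a plate-position-corrected score, falls beyond the plate's 99.7% confidence bounds, in either direction; inactive = both scores lie inside the 99.7% bounds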;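 also: scored against the spread of the other compound wells on the same plate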
M1 agonist: M1 muscarinic receptor agonists, primary screen, CHO-M1 cells, Fluo-4 calcium, agonist mode | Fluo-4 calcium fluorescence; hits give high values | B-score at 10 µM | hit rate 3% among 64,000;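 active = fluorescence rise, raw or as B-score row- and column-corrected plate score, outside the 99.7% band of its plate's samples, either direction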
M1 antag: antagonists of rat M1 muscarinic receptor; Muscarinic acetylcholine receptor M1 (Rattus norvegicus), P08482; B-score at 10 µM; CHO-M1 cells, Fluo-4 calcium, ACh EC80 antagonist mode; hits give low values; hit rate 3.4% among 64,000;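 active = calcium fluorescence response, raw or row-and-column corrected B-score, differing from the plate sample mean either way at a set confidence level, mostly lower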
FXIIa inh mix: human factor XIIa inhibitors, primary screen, biochemical, pooled compound mixtures, fluorogenic substrate | inhibition, % at 5 µM | purified FXIIa | hit rate 0.2% among 62,000 | AID 684, 2007;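 also: 0% = enzyme without compound and 100% = no enzyme blank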
Target sequence (P00748 20-372 limits assumed): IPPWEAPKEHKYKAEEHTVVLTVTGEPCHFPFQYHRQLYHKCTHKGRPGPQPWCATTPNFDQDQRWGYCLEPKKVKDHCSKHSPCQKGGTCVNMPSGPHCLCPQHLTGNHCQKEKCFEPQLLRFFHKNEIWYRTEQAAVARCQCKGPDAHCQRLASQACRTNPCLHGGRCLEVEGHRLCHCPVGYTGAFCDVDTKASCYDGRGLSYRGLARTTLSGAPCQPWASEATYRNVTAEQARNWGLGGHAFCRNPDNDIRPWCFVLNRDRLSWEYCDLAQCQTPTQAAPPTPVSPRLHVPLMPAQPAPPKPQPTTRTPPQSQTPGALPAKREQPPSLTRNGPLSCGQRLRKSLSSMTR
Target sequence (P00748 373-615 limits assumed): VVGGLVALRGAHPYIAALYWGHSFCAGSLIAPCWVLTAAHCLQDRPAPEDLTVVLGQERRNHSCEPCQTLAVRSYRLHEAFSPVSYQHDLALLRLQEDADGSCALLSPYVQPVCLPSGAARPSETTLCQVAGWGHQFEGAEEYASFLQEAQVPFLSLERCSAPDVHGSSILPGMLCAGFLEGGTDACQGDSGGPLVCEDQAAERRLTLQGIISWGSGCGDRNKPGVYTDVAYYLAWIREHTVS
Starred values were filed as active, the others as inactive; nt = no result given. Only some compounds are listed: those with a hit (about 7.4% of all), similar ones and a draw of the others. Rule as the data show it, unless noted: active = inhibition above about 20% (passing the limit was not always enough); inactive = the rest.

SMILES | FXIa mix inh | D1 mod | hDAT+cocaine | M1 agonist | M1 antag | FXIIa inh mix
COc1ccc(CCNC(=O)COc2ccc(S(=O)(=O)N3CCOCC3)cc2)cc1 | 16 | 0.65 | 2.4* | 0.3 | 0.27 | 0
Cc1ccc(NC(=O)CSc2nnc(COc3ccc(C#N)cc3)n2-c2ccccc2)cc1C | 6 | -0.73 | 1.1 | -1.9 | -1.2 | 2
CCN1CCN(c2ncnc3c2sc2nc(N4CCOCC4)c4c(c23)CCC4)CC1 | 1 | nt | nt | 0.5 | -0.83 | 11
COc1cccc(-c2cn3nc4c(nc3n2)CCCC4)c1 | 6 | -4.8* | 1.6 | 0.074 | 0.39 | 8
O=C(NCCc1c[nH]c2ccccc12)c1ccc(S(=O)(=O)NCc2ccco2)cc1 | -6 | 0.021 | -7.7* | -0.47 | -0.036 | 5
COc1cc(OC)cc(C(=O)Nc2ccccc2N2CCOCC2)c1 | 7 | 2.2 | 1.7 | 6.5* | -0.14 | 2
O=C(c1ccc(-c2ccccc2)cc1)N1CCN(c2nc3ccccc3o2)CC1 | 12 | -0.33 | 0.0036 | -0.16 | 0.059 | -20
CCNc1nc(NCC)nc(C(=O)OCCO)n1 | nt | nt | -0.51 | nt | nt | nt
COc1ccc(N2CCN(c3ncnc4nc[nH]c34)CC2)cc1 | 5 | 3.2 | -1.3 | -2.3 | 0.095 | 8
Cn1c(=O)c2c3c(sc2n2c(SCC(=O)c4ccccc4)nnc12)COC(C)(C)C3 | nt | nt | nt | -0.78 | -2.9* | nt
COCCN1CN(S(=O)(=O)c2ccc(Cl)cc2)c2nc3ccccc3nc21 | nt | nt | 0.27 | nt | nt | nt
COc1ccccc1N1CCN(C(=O)CCCCn2c(=O)[nH]c3ccsc3c2=O)CC1 | 9 | 0.17 | -0.33 | 0.28 | 0.19 | 0
CCSc1nnc(-c2ccc(Cl)cc2Cl)o1 | 3 | 0.39 | 0.32 | 0.07 | 2* | 4
CCOc1ccc(S(=O)(=O)N2c3ccccc3CC2C)cc1 (stereo not given) | nt | nt | -2.7* | nt | nt | nt
COC(=O)c1ccc(NC(=O)C2CCCN2S(=O)(=O)c2ccc(OC)cc2)cc1 (stereo not given) | nt | -0.0073 | -0.064 | -0.92 | -0.1 | nt
Cc1[nH]nc2c1C(c1ccsc1C)C(C#N)=C(N)O2 (stereo not given) | nt | nt | -1.2 | nt | nt | nt
CCCCCC(=O)Nc1cccc(C2=NOC3(C2)C[C@H](C(N)=O)N(C(=O)c2ccccc2C(=O)c2ccccc2)C3)c1 (stereo not given in full) | nt | nt | 3.7* | nt | nt | nt
Cn1c(Cn2nnc3ccccc32)nnc1SCC(=O)c1ccc(F)cc1 | 10 | -0.027 | 0.28 | -0.06 | -1.2 | 7
Cc1ccc(NC(=O)NC(=O)CN2C(=O)NC3(CCc4ccccc43)C2=O)c(C)c1 (stereo not given) | -2 | nt | 2.5* | -0.1 | -0.0011 | 7
CCc1nc(SCC(=O)N2CCCc3ccccc32)c2c(=O)n(C)c(=O)n(C)c2n1 | 2 | -0.43 | nt | 3.5* | -1.8 | 6
Cc1ccc(C)c(N2CCN(C(=O)c3ccc(Cn4c(=O)[nH]c5ccccc5c4=O)cc3)CC2)c1 | -11 | -0.15 | 1.3 | -1.9 | 0.13 | 2
O=C(CCN1CCCCC1)c1ccc2c(c1)OCCO2 | -6 | -0.76 | 4.8* | 0.078 | -0.79 | 5
CCOc1ccc(NC(=O)C(C)Oc2ccccc2C(=O)Nc2ccc(C)c(Cl)c2)cc1 (stereo not given) | nt | nt | 2.7* | nt | nt | nt
COc1ccc2c(c1)C1NC(=S)NC(C)(O2)C1C(=O)Nc1ccccc1C (stereo not given) | nt | nt | -0.0023 | nt | nt | nt
Cc1ccc2c([N+](=O)[O-])c(C)ccc2n1 | nt | nt | 0.24 | nt | nt | nt
SMILES | FXIa mix inh | D1 mod | hDAT+cocaine | M1 agonist | M1 antag | FXIIa inh mix
Cc1oc(-c2ccc(Cl)cc2)cc1-c1nn2c(-c3ccoc3C)nnc2s1 | 12 | -0.17 | -0.96 | -1.4 | 1.2 | 8
c1ccc(CN(Cc2ccco2)C(c2ccncc2)c2nnnn2C2CCCC2)cc1 (stereo not given) | 4 | -0.55 | 0.32 | 2.3 | -0.18 | 2
O=C(c1cc2c(=O)oc3ccccc3c2s1)N1CCOCC1 | 1 | -4.6* | 0.47 | nt | nt | 0
COc1cc(C)cc(C(=O)O)c1C1=C(O)c2cccc(O)c2C(=O)C1=O | nt | nt | -1.6 | nt | nt | nt
CC(C)c1nc(-c2c(N)n(C)c(=O)n(C)c2=O)sc1C(=O)C(C)(C)C | -2 | nt | -0.93 | -0.059 | 0.49 | 6
Cc1c(C(=O)Nc2ccncc2)sc2nc(-c3ccccc3)cn12 | 6 | -4.5* | -0.01 | 2.6 | 0.32 | 4
